Columns and labels:
Assay in all cases: PBM binding z-score (relative to random genomic background probes); higher = stronger binding; sequences stand for … in GC…GCGATTGACAGCGTAGAATGAAGG
[1] = tested on: FXR:RXRa (NR concentration 270 nM, RXRa partner concentration 90 nM)
How it was run: (§1)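 For binding z-scores, the reference was random background probes on custom Agilent 4×180K protein-binding microarrays. These arrays were incubated 1 h with ligand-free nuclear receptor dimers in PBS pH 7.4, 2% milk, 0.02% Triton X-100, 1 mM DTT, 0.2 mg/mL BSA and 0.4 mg/ml salmon testes DNA. Fluorescence was scanned after antibody detection of each partner (one per run) and regression-normalized.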

[2] = tested on: LXRa:RXRa (NR concentration 270 nM, RXRa partner concentration 90 nM)
How it was run: as §1

[3] = tested on: LXRa homodimer (NR concentration 270 nM)
How it was run: as §1

[4] = tested on: LXRb:RXRa (NR concentration 270 nM, RXRa partner concentration 90 nM)
How it was run: as §1

[5] = tested on: LXRb homodimer (NR concentration 270 nM)
How it was run: as §1

[6] = tested on: PPARa:RXRa (NR concentration 270 nM, RXRa partner concentration 90 nM)
How it was run: as §1

[7] = tested on: PPARg:RXRa (NR concentration 180 nM, RXRa partner concentration 90 nM)
How it was run: as §1

[8] = tested on: PPARg:RXRa 270nM:90nM, anti-RXR (NR concentration 270 nM, RXRa partner concentration 90 nM)
How it was run: as §1

[9] = tested on: PPARg:RXRa 30nM:10nM, anti-RXR (NR concentration 30 nM, RXRa partner concentration 10 nM)
How it was run: as §1

[10] = tested on: PPARg:RXRa 90nM:30nM, anti-RXR (NR concentration 90 nM, RXRa partner concentration 30 nM)
How it was run: as §1

Sequence | PBM binding z-score [1] | PBM binding z-score [2] | PBM binding z-score [3] | PBM binding z-score [4] | PBM binding z-score [5] | PBM binding z-score [6] | PBM binding z-score [7] | PBM binding z-score [8] | PBM binding z-score [9] | PBM binding z-score [10]
CTTACTGGGCCATTCAGAGGTCATTGATCATATG | 3.23 | 4.72 | 6.7 | 4.11 | 0.985 | 4.48 | 4.03 | 4.43 | 2.21 | 3.71
AATACAGGGTCGTCGTAGGCCAGAGTACGCACAG | 2.12 | 1.97 | 0.0247 | 1.42 | 0.00201 | 2.91 | 1.93 | 1.36 | 0.194 | 0.808
ACTATTAGTTGAGACGAGGGCTACCGATAGGTTG | -0.0056 | -0.0365 | -0.197 | -0.414 | 0.162 | -0.477 | 0.7 | -0.127 | 0.174 | 0.0258
TCTGCTGGGTCAGTTGGTCAGCTAACGAGCTGCC | 0.384 | -0.0859 | -1.01 | 0.206 | 0.206 | 1.4 | 0.0356 | 1.6 | 1.09 | 1.19
GCTAGTTGGTCAGTAAAAGGTCACACATCGGTCG | 3.3 | 4.12 | 4.59 | 4.13 | 0.936 | 4.23 | 2.71 | 4.56 | 2.08 | 3.74
AGAATGAGGTTACGAAAGATCAGGGAAACGCTTG | 2.59 | 4.99 | -0.188 | 2.46 | -0.578 | 3.68 | 2.95 | 2.84 | 1.04 | 2.02
CCAGACAGGCGAAAGGTAACTCAGTCTGGTACGC | -0.414 | -0.478 | -0.885 | -0.448 | -1.33 | 0.667 | 1.57 | 2.87 | 0.676 | 2.22
CCTACTAGGTCATGGTCAGCTAATCTACAGTATG | 3.8 | 2.57 | 0.658 | 2.06 | 0.291 | 4.33 | 6.76 | 5.84 | 3.38 | 4.97
GCTAGTTGGTCAGTAAAAGGTCACGCACCGGTCG | 4.11 | 4.91 | 4.69 | 4.3 | 0.681 | 4.73 | 3.18 | 5.04 | 2.52 | 4.78
GCTATTAGTTGATAGGGCAACCGAATGATTCTCG | 0.0649 | -0.305 | -0.0602 | -0.111 | -0.693 | 0.29 | 0.713 | 1.48 | 0.376 | 0.928
CGAACGGGGGCATGAGTTGATAGCAAATGCCGAT | 3.26 | 2.81 | 0.42 | 4.42 | 6.73 | 3.99 | 2.63 | 4.68 | 2.82 | 3.84
GCTAATAGTTGAAAGGGCAACCGAATGATTCTCG | 0.971 | 1.16 | -0.065 | 1.09 | -0.087 | 2.85 | 3.03 | 4.2 | 2.1 | 3.9
GCATATAGGCAATACAAGGTGAAAGTCCGATTGT | 0.177 | 0.0524 | -0.175 | 0.343 | -0.636 | 1.12 | 0.804 | 0.669 | 0.415 | 0.712
TAGCCTAGGTCATTCAGGGGCCAGTATAGAAAGC | 4.58 | 3.73 | 0.785 | 3.2 | 0.97 | 3.78 | 1.97 | 2.59 | 0.55 | 1.45
CGACCTAGGTCATCCAGGACAGTGAATACATTGA | 5.2 | 3.44 | 0.586 | 2.78 | 0.0681 | 4.33 | 3.93 | 3.43 | 1.07 | 2.59
ATCGAAAGGGCGAAGGTGAGTATACCCACCCGAA | 0.199 | 0.432 | -0.538 | 0.0351 | -0.165 | 1.72 | 1.93 | 2.33 | 0.766 | 1.93
TAGCCTAGGTCAGTTCGGGCCAGTATACGCTATA | 1.39 | 0.745 | -0.272 | 0.551 | -0.0472 | 1.22 | 0.33 | 0.647 | -0.293 | 0.114
ATTGAAAGGTCGTGAGGTGAGTATACAGAAAGGC | 5.67 | 4.67 | 0.73 | 3.49 | 1.2 | 5.38 | 4.88 | 5.01 | 2.23 | 3.64
TCTTGTAGATCATCAGGTTAAGAAAGCTGGCCAA | 0.48 | 0.703 | 0.27 | 0.642 | -0.0532 | 0.993 | -0.352 | 1.6 | 2.71 | 1.98
TCATATAGGTAAACGTGAAAGTCGAACGATATGA | 0.211 | 0.332 | -0.204 | 0.164 | 0.105 | 1.33 | 1.44 | 2.44 | 3.42 | 2.86
TCTTGTAGATCAAGCAGGTTAAGGAAGCCTGAGT | 0.133 | 0.211 | -0.315 | 0.139 | -0.226 | 0.674 | -0.544 | 1.08 | 2.6 | 1.8
ATCTTTAGGTAACAAGTTCAGTGAAAGAGAGGAC | 1.21 | 1.09 | 0.889 | 1.08 | 1.44 | 1.41 | 0.762 | 1.44 | 0.49 | 0.949
ATCTCTAGGTAAAAAGTTCAGTGAAAGAGAGGAC | 1.28 | 1.39 | 1.03 | 0.921 | 0.888 | 1.98 | 2.7 | 3.72 | 2.6 | 3.68
ACAGGCAGGTGATGAAGGTAACTCAGGCTATCAT | -0.308 | -0.138 | -0.317 | -0.214 | -0.617 | -0.126 | 0.575 | -0.133 | 0.158 | -0.0613
CGTGCTAGGTCAATGGTCAGCTAAAGCAGCTCGC | 3.1 | 2.22 | 0.0909 | 1.37 | -0.184 | 3.03 | 5.04 | 5.55 | 2.98 | 5.12
